Measured values taken from PubChem BioAssay (NCI).
About 83,000 compounds went through this panel and 20% of them were active in at least one assay; those are over-represented in the sample as a whole.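 Interpretation: 100, growth as untreated; towards 0, rising growth inhibition; 0, no net growth; 0 to -100, cell death. Compounds scoring below 10 were considered active.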 Unmarked numbers belong to inactive results. The source made the active and inactive calls.

Each compound was assayed on HL-60(TB) leukemia (assay: NCI-60 one-dose screen, 48 h (100 = growth as untreated, 0 = no growth, -100 = all killed)). Details: 10 µM unless noted.

Structure (SMILES)	growth
COc1cc(/C=C\c2cc(/C=C\c3ccc(O)c(OC)c3)n(C(=O)CNc3ccc(Cl)cc3)n2)ccc1O	-11.6% (active)
O=C(CN1CCN(c2ccc(Cl)cc2)CC1)N1CCN(c2nnc(-c3ccccc3)c(-c3ccccc3)n2)CC1	-50.1% (active)
COC(=O)C1(C)CCC[C@]2(C)[C@H]3C[C@H]4C(C(C)C)=C[C@]3(CC[C@@H]12)[C@H]1[C@@H]4[C@@H](OCC#CCN2CCOCC2)CC[C@@H]1OCC#CCN1CCOCC1 (some centres not stated)	88.7%
O=C(Nc1ccc(Cl)cc1F)c1cc(Cl)ccc1O	-48% (active)
COc1ccccc1-c1ccc2c(N)c(C(=O)c3ccc4c(c3)OCO4)sc2n1	37%
CCOC(=O)CSc1nc2ccccc2c(=O)n1Cc1ccc(S(N)(=O)=O)cc1	100%
O=C(Nc1ccccc1)c1cc(-n2cnc([N+](=O)[O-])c2)cc(-n2cnc([N+](=O)[O-])c2)n1	96.4%
O=C1/C(=C/c2ccc([N+](=O)[O-])o2)Oc2ccc(Br)cc21	43.2%
C=C1C(=O)O[C@H]2[C@H]1CC/C(COC(=O)N[C@@H](Cc1c[nH]c3ccccc13)C(=O)OC)=C\CC[C@@]1(C)O[C@@H]21	-52.6% (active)
CN(C)Cc1cn(-c2ncc(-c3ccc(C(F)(F)F)cc3)c(NC3CCCCCC3)n2)nn1	83.3%
C=C[C@]1(C)C=C2C(=O)[C@@]3(O)OC[C@@]4(CCCC(C)(C)C43O)C2(O)C(O)C1 (some centres not stated)	-73.9% (active)
COc1cc(/C=C/C(=O)c2ccc(-n3cc(CN4CCN(c5cc6c(cc5F)c(=O)c(C(=O)O)cn6C5CC5)CC4)nn3)cc2)ccc1O	90.3%
Cc1ccc(-c2csc(NC(=O)CSc3nc(-c4ccccc4)cc(=O)[nH]3)n2)cc1	49.4%
c1ccc(Nc2nc(Nc3ccccc3)nc(Nc3ccccc3)n2)cc1	63.8%
COC1CC(C)C(OC)c2cc(O)cc(c2O)NC(=O)/C(C)=C/C=C\C(C)C(OC(N)=O)/C(C)=C\C(C)C1OC (configuration not stated)	-51.6% (active)
CC(/C=C1\SC(=S)N(CC(=O)NC(Cc2c[nH]c3ccccc23)C(=O)O)C1=O)=C\c1ccccc1 (configuration not stated)	100%
NNC(=S)N/N=C/c1ccccn1	1% (active)
CCOc1nc(-c2ccccc2)cc2c(O)c(C(=O)N/N=C/c3ccc(O)cc3O)[nH]c(=O)c12	19.7%
O=C(Nc1cccnc1Nc1ccccc1)c1cn(Cc2cccc(Oc3ccccc3)c2)nn1	18.9%
CC1(C)N=C(N)N=C(N)N1c1cccc(OCCOc2cccc([N+](=O)[O-])c2)c1	17.6%
COc1cc(/C=C/C(=O)N2CCN(C(=O)c3cc(OC)c(OC)c(OC)c3)CC2)ccc1OCCCN1C(=O)c2cccc3cccc(c23)C1=O	56.7%
COc1cc(-c2c(C#N)c(N)n3c(nc4ccccc43)c2C#N)cc(Br)c1OC	62.9%
O=C(N/N=C/c1ccccc1O)c1ccccc1O	4.12% (active)
COC(=O)c1cccc2c1N(C)c1c(cccc1C(=O)OC)CC2	71.6%
C#C[C@@]1(O)[C@@H](CO)O[C@@H](n2cc(Cl)c3c(N)ccnc32)[C@@H]1O	-2.37% (active)
OCC1OC(n2cnc3c(N/N=C\c4ccccn4)ncnc32)C(O)C1O (configuration not stated)	6.17% (active)
CCCCCCn1c(-c2ccc(C(=O)O/N=C(\N)c3ccc4ccccc4c3)cc2)nc(-c2ccccc2)c1-c1ccccc1	2.97% (active)
